# Results filed as inconclusive are left out. A call without a number means that no potency is given here. Active and inactive are the calls of the source. The call rests on the fitted dose curve; in most records, active means well fitted cell-killing curve with a large enough effect; inconclusive means small, poorly fitted or top-dose-only effect; inactive means flat fitted curve, though single readings scatter.
# Experiments:
# [1] = Cell Viability - LYMP2-021 (AID 974);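 further: compound exposure lasts 24 hours at 37 °C; nearly all actives have a fitted effect of over 55% in size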
# Outline: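 Human lymphoblastoid LYMP2-021 cells, 2500/well in complete medium, treated 24 hours at 37 C. Intracellular ATP by CellTiter-Glo luminescence (30 min, RT); AC50 from Hill fits of concentration-response.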
# [2] = Cell Viability - LYMP2-025 (AID 976)
# Outline: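 Human lymphoblastoid LYMP2-025 cells, 2500/well, exposed 24 h at 37 C in complete medium in 1536-well qHTS. Viability as cellular ATP by CellTiter-Glo luminescence; AC50 from Hill fits of concentration-response data.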
# [3] = Cell Viability - LYMP2-002 (AID 977)
# Outline: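 Luminescent ATP readout (CellTiter-Glo, 30 min room temperature) after 24 h compound exposure at 37 C of a human lymphoblastoid line, 2500 cells/well. AC50 values derived by standard Hill fitting of qHTS concentration-response data.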
# [4] = Cell Viability - LYMP2-006 (AID 978); further: nearly all actives have a fitted effect of over 60% in size
# Outline: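 Human lymphoblastoid cells, 2500 per well, were preincubated 5 hr at 37 C, then exposed to compounds for 24 hr at 37 C in complete medium. Viability was read as intracellular ATP by CellTiter-Glo luminescence; AC50 from Hill-equation fits of qHTS concentration-response data.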
# [5] = Cell Viability - LYMP2-007 (AID 979);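 further: cells exposed to compound for 24 h before reading; nearly all actives have a fitted effect of over 60% in size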
# Outline: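 Human lymphoblastoid LYMP2-007 cells (2500/well) preincubated 5 h at 37 C, then treated 24 h at 37 C in complete medium. Viability by CellTiter-Glo ATP luminescence after 30 min at room temperature; AC50 from Hill fits.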
# [6] = Cell Viability - LYMP2-008 (AID 980); further: nearly all actives have a fitted effect of over 60% in size
# Outline: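 LYMP2-008 lymphoblastoid cells (2500/well) plated 5 h, then treated 24 h at 37 C in complete medium. Viability read as intracellular ATP by CellTiter-Glo luminescence after 30 min at room temperature; AC50 from Hill fits.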
# [7] = Cell Viability - LYMP2-010 (AID 981); further: nearly all actives have a fitted effect of over 55% in size
# Outline: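 Human lymphoblastoid LYMP2-010 cells (2500/well) treated 24 h at 37 C in complete medium; viability read as intracellular ATP by CellTiter-Glo luminescence. AC50 from Hill fits of concentration-response data; tetraoctylammonium bromide positive control.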
# [8] = Cell Viability - LYMP2-012 (AID 982);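 further: cellular ATP by luciferase luminescence where a drop means cytotoxicity; cells exposed to compound for one day before reading; nearly all actives have a fitted effect of over 55% in size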
# [9] = Cell Viability - LYMP2-014 (AID 983); further: nearly all actives have a fitted effect of over 50% in size
# Outline: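 LYMP2-014 human lymphoblastoid cells, 2500/well, treated 24 h at 37 C in complete medium; viability by CellTiter-Glo ATP luminescence after 30 min at room temperature. AC50 from Hill fits of qHTS concentration-response; tetraoctylammonium bromide positive control.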
# [10] = Cell Viability - LYMP2-016 (AID 984); further: nearly all actives have a fitted effect of over 55% in size
# Outline: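 Human lymphoblastoid cells (LYMP2-016), 2500/well in complete medium, preincubated 5 hr at 37 C, then compound-treated 24 hr at 37 C. Intracellular ATP read by CellTiter-Glo luminescence after 30 min at room temperature; AC50 from Hill-equation concentration-response fits.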
# Potency means the concentration at half of the fitted maximal effect.
SMILES,Potency [1],Potency [2],Potency [3],Potency [4],Potency [5],Potency [6],Potency [7],Potency [8],Potency [9],Potency [10]
C#C[C@]1(O)CC[C@H]2[C@@H]3CCc4cc(O)ccc4[C@H]3CC[C@@]21C,inactive,inactive,inactive,inactive,inactive,inactive,inactive,inactive,inactive,inactive
CN1CCC[C@H]1c1cccnc1,inactive,inactive,inactive,inactive,inactive,inactive,inactive,inactive,inactive,inactive
CN(C)c1ccc(C(=C2C=CC(=[N+](C)C)C=C2)c2ccccc2)cc1,0.398 µM (active),0.501 µM (active),0.398 µM (active),0.501 µM (active),0.251 µM (active),0.316 µM (active),0.251 µM (active),0.158 µM (active),0.251 µM (active),0.501 µM (active)
CN(C)CCC(c1ccc(Cl)cc1)c1ccccn1 (stereo not drawn),inactive,inactive,inactive,inactive,inactive,inactive,–,–,inactive,inactive
CCCOC(=O)c1ccc(O)cc1,inactive,inactive,inactive,inactive,inactive,inactive,inactive,inactive,inactive,inactive
Nc1ccc(O)c(C(=O)O)c1,inactive,inactive,inactive,inactive,inactive,inactive,inactive,inactive,inactive,inactive
COc1cc(CNC(=O)CCCC/C=C/C(C)C)ccc1O,inactive,inactive,inactive,inactive,inactive,inactive,inactive,inactive,inactive,inactive
CC(C)NCC(O)COc1cccc2ccccc12 (stereo not drawn),inactive,inactive,inactive,inactive,inactive,inactive,inactive,inactive,inactive,inactive
c1ccc2sc(SSc3nc4ccccc4s3)nc2c1,inactive,inactive,inactive,inactive,–,inactive,inactive,inactive,inactive,inactive
Nc1ccc(O)c([N+](=O)[O-])c1,inactive,inactive,inactive,inactive,inactive,inactive,inactive,inactive,inactive,inactive
Nc1ccc([N+](=O)[O-])cc1O,inactive,inactive,inactive,inactive,inactive,inactive,inactive,inactive,inactive,inactive
S=c1[nH]c2ccccc2s1,inactive,inactive,inactive,inactive,inactive,inactive,inactive,inactive,inactive,inactive
N=C1N=C(N)c2cc3ccccc3cc21,39.8 µM (active),–,–,50.1 µM (active),39.8 µM (active),39.8 µM (active),39.8 µM (active),39.8 µM (active),39.8 µM (active),39.8 µM (active)
Nc1nc2ccc([N+](=O)[O-])cc2s1,inactive,inactive,inactive,inactive,inactive,inactive,–,inactive,inactive,inactive
CN(C)c1ccc(N=NS(=O)(=O)O)cc1,inactive,inactive,inactive,inactive,inactive,inactive,inactive,inactive,inactive,inactive
COc1cc(/C=C/C(=O)CC(=O)/C=C/c2ccc(O)c(OC)c2)ccc1O,50.1 µM (active),50.1 µM (active),39.8 µM (active),25.1 µM (active),25.1 µM (active),25.1 µM (active),25.1 µM (active),31.6 µM (active),–,39.8 µM (active)
O=C1CN(/N=C/c2ccc([N+](=O)[O-])o2)C(=O)N1,–,inactive,–,–,–,–,–,inactive,–,–
NCCO,inactive,inactive,inactive,inactive,inactive,inactive,inactive,inactive,inactive,inactive
O=c1cc(-c2ccccc2)oc2ccccc12,inactive,inactive,inactive,inactive,inactive,inactive,inactive,inactive,inactive,inactive
O=C(O)/C=C\C(=O)O,inactive,inactive,inactive,inactive,inactive,inactive,inactive,inactive,inactive,inactive
CC1(C)S[C@@H]2[C@H](NC(=O)[C@H](N)c3ccccc3)C(=O)N2[C@H]1C(=O)O,inactive,inactive,inactive,inactive,inactive,inactive,inactive,inactive,inactive,inactive
Oc1ccccc1O,–,inactive,–,–,inactive,inactive,–,–,–,inactive
O=C(O)c1cc(O)c(O)c(O)c1,inactive,–,inactive,inactive,inactive,inactive,inactive,inactive,inactive,inactive
CCCCCCCCCCCCCCCCCC(=O)O,inactive,inactive,inactive,inactive,inactive,inactive,inactive,inactive,inactive,inactive

# Reference: PubChem BioAssay (NCATS)
